# Assay results taken from ChEMBL document CHEMBL3988442, “University of Dundee, Small-Polar-MMV Screening Library” (2021).
# Out of some 48,000 compounds screened, about 13,000 (27%) showed an effect of 50% or more. The list shows a part of the results.
# Tested on: Wolbachia pipientis
# Experiment: Anti-Wolbachia Cell-Based Screen
# Format: functional
# Design: scale not given: in the data most compounds retested in dose-response had high values
# Conditions: 5 µM
row,Structure (SMILES),Percent Effect [%]
1,COc1cc(C(=O)NCC2CCCO2)nc2c(C)cc(F)cc12 (centres undefined),102.3
2,Cc1csc(CNC(=O)N(C)Cc2ccc([S+](C)[O-])cc2)n1 (centres undefined),-10.57
3,O=C(c1coc(-c2ccccc2)n1)N1CCCC1,6.616
4,O=c1[nH]c(-c2ccccc2F)nc2c1CCNC2,-26.1
5,O=C(CCN1CCOC(C(F)(F)F)C1)NCc1ccc(Cl)cc1 (centres undefined),-10.12
6,N#Cc1ccccc1CN1CCC(c2nccn2CC2CCC2)CC1,43.99
7,COc1ccc(N(C)C(=O)c2ccc(Cl)c(S(C)(=O)=O)c2)cn1,-5.224
8,O=C(NCCc1ccn(-c2ccc(F)cc2)n1)C1CCCO1 (centres undefined),-8.284
9,Cc1cc(C[C@@H]2CCC[C@H]2NCc2ccccc2C)on1.O=C(O)CC(O)(CC(=O)O)C(=O)O,135
10,C1CC(NCc2nc(C3CC3)no2)CN(Cc2noc(C3CC3)n2)C1 (centres undefined),4.824
11,O=C(c1cccnc1)N1CCCC(c2ccnc3nccn23)C1 (centres undefined),79.76
12,O=C(c1cccnc1)N1C[C@@H]2OCC(=O)N(Cc3cccnc3)[C@@H]2C1,-21.42
13,COCCn1ccnc1CN1CCc2[nH]cnc2C1c1cnn(C)c1C (centres undefined),99.98
14,COCC1CCCN(c2cncc(OCc3ccccc3)n2)C1 (centres undefined),88.62
15,COc1ccc(C(C(=O)O)N2CCCN(C3CCCC3)CC2)cc1OC (centres undefined),14.25
16,Cn1ncc2c(NCCC34CCCN3CCC4)nc(C3CCCC3)nc21,4.055
17,CCSCC(C)NCc1nn(C)c2ccc(C)cc12 (centres undefined),-30.17
18,Cc1ccc(Cl)c2ccc(NC(CO)CO)nc12,-18.64
19,CN1CCCC2(C1)CN(C(=O)C1CCCCC1)CCO2 (centres undefined),-29.79
20,CC(NC(=O)NCc1cc(Br)cs1)c1ccccn1 (centres undefined),100.4
21,COc1cc(N2CCC3(CC2)OCC(=O)NC3C)ncn1 (centres undefined),115.6
22,Cn1cc(CN2CC[C@@H]3[C@@H]2CCN3Cc2ccc3c(c2)OCO3)cn1.O=C(O)C(F)(F)F.O=C(O)C(F)(F)F,-8.648
23,O=C(C1CC1)N1CC2(CCNCC2)c2cc(F)ccc21.O=C(O)C(F)(F)F,-3.609
24,CN(C)S(=O)(=O)N1C[C@@H]2CC[C@H](C1)N(C/C=C/c1ccc(F)cc1)C2,19.59
25,CCNC(=O)N(C)C(c1ccccc1)c1ccccn1 (centres undefined),96.55
26,CC(CO)(NC(=O)Nc1nnc(C2CC2)s1)C1CCCCC1 (centres undefined),-9.055

row,Structure (SMILES),Percent Effect [%]
1,CSc1nccc(NCC2CNCCO2)n1 (centres undefined),3.575
2,O=C(O)C(F)(F)F.O=C(O)C(F)(F)F.O[C@@H]1CCN(CC2CCOC2)[C@H]1Cc1cccnc1 (some centres undefined),3.217
3,C[C@@H]1CN(C(=O)c2c[nH]c(=O)c(Cl)c2)CC[C@@]1(O)C1CCOCC1,3.711
4,CC(C)N(C)Cc1cncc2c1CCN(C(=O)c1cccc(C#N)c1)C2.Cl.Cl,-11.44
5,CCN(Cc1cnn(C)c1)S(=O)(=O)N1CCCC1c1ccco1 (centres undefined),12.89
6,Cc1ccc(NC(=O)NC(C)(C)c2noc(C)n2)cc1,-4.171
7,COc1cc(N2CC[C@H]3OCC[C@@]3(COc3nccc(C)n3)C2)ncn1,-2.077
8,Cc1cc(CN(C)C(=O)c2cccc(N3CCCC3=O)c2)no1,3.879
9,O=C1NC(c2ccccc2)=N[C@@]12CC[C@@H]1CN(Cc3ccco3)C[C@@H]12,9.656
10,CCCNCc1cn(C)nc1-c1cccnc1.Cl,13.76
11,Cc1nc(O)cc(CN2CCC=C(CN(C)C(=O)c3ccco3)C2)n1,2.928
12,CN(CCc1ncnn1-c1ccccc1Cl)C1CCS(=O)(=O)C1 (centres undefined),107.4
13,CS(=O)(=O)c1ccc(NC(=O)NCc2ccc3c(c2)CCC3)cn1,2.355
14,CN(C)c1ccc(CN2CCN(c3ccc(C#N)cc3)C(=O)C2)cn1,27.75
15,CCCN(CCC)CCNc1c(-c2ccccc2)c(=O)c1=O,97.32
16,CC(NC(=O)OC(C)(C)C)c1nnc(S(=O)(=O)Cc2ccc(Cl)cc2)o1 (centres undefined),137.4
17,Cc1nn(C)c(C)c1OCC(=O)NCC(O)c1ccco1 (centres undefined),9.29
18,CCOc1ccc(CNCc2ccc(C(=O)NC)cc2)cc1OCC,-3.882
19,CCCNC(=O)CNc1ccc(C(=O)N2CCCCC2C)cc1C (centres undefined),-8.167
20,Cn1nccc1-c1nnn2c1COCC(CNCC1CC1)C2.O=C(O)C(F)(F)F.O=C(O)C(F)(F)F (centres undefined),95.94
21,Cn1nc(C(=O)N2CCOCC2)c2c1CN(CC1CC1)C2.O=C(O)C(F)(F)F.O=C(O)C(F)(F)F,102.2
22,COCCN1CCCC12CCN(Cc1cncn1C)CC2.O=C(O)C(F)(F)F.O=C(O)C(F)(F)F,-4.301
23,COc1cc(F)cc(NC(=O)NCc2cccc(N(C)C)n2)c1,5.244
24,CC(C)Oc1ccccc1CNC(=O)N(C)CC(F)F,-6.331
25,COC(=O)[C@@H]1CN(C(=O)NC(C)C)CCN1S(=O)(=O)c1ccccc1,-0.3484
26,CC(C)[C@@H]1CN(Cc2ccccc2C#N)C[C@H]1NC(=O)N(C)C,4.058

row,Structure (SMILES),Percent Effect [%]
1,Cc1ncc2c(n1)CCN(Cc1nc(Cc3ccccc3)no1)C2,2.52
2,O=C(c1nc(COc2ccc3c(c2)OCO3)no1)N1CCCC1,8.865
3,Cc1cc(N2CCC3(CCC(=O)N(CCO)C3)CC2)nc(N(C)C)n1,21.48
4,Cc1c(CS(C)(=O)=O)cccc1NC(=O)CC1CCCC1,-14.57
5,COc1cc2c(nn1)CCN(Cc1noc(-c3ccccc3)n1)C2,-2.709
6,CCCn1nc(C)c(CNC(=O)C2COc3ccc(OC)cc3C2)c1C (centres undefined),-13.51
7,O=C(NCc1ccccc1CN1CCC(O)CC1)Nc1ccccn1,-0.8138
8,COc1cc(CN2CCN(CC3CC3)[C@@H]3CS(=O)(=O)C[C@@H]32)cc(OC)c1,-1.299
9,CNC(=O)C1CCN(C(=O)c2cccn2Cc2cccs2)CC1,0.5999
10,Cc1noc(-c2ccc(N3CCCC(C(=O)N4CCSCC4)C3)nc2)n1 (centres undefined),-16.11
11,CC(=O)N1CC2(CCN(S(=O)(=O)N(C)C)CC2)C2(CCNC2=O)C1 (centres undefined),-32.61
12,COCCN(C)C[C@@H]1CN(C(=O)c2ccc(C)c(Cl)c2)C[C@@H]1CO,113.4
13,CSc1sc(NC(=O)C2CCCN(C(N)=O)C2)nc1C (centres undefined),-0.4613
14,O=C(c1cncs1)N1CCOCC(Cc2ccncn2)C1 (centres undefined),102.2
15,c1ccc(CCN2CCOC(Cn3cccn3)C2)nc1 (centres undefined),5.708
16,Cn1cnc2c1C(COCc1cccnc1)N(Cc1ccccn1)CC2 (centres undefined),-4.63
17,CCc1nc(C)c(CNC(=O)CCCN2CCCCC2)s1,-7.179
18,Cc1sc2nc(C(F)(F)F)nc(N3CCCN(C)CC3)c2c1C,3.641
19,O=C(CCCn1cncn1)N1CCCC1c1nc(-c2ccccc2)no1 (centres undefined),16.9
20,Cl.N#Cc1ccc(NC(=O)C2CSCN2)cc1 (centres undefined),137.5
21,O=C(O)C(F)(F)F.O=C([C@H]1COC[C@H]2CN(C3CCOCC3)C[C@H]21)N1CCC(F)CC1,-1.372
22,CN(CCCOc1ccccc1)C(=O)c1csc(-c2nnc[nH]2)n1,111.9
23,COCCCN1CCCC2(CCN(S(=O)(=O)c3cccnc3)C2)C1=O (centres undefined),-3.769
24,CC(CC(=O)NCCNS(C)(=O)=O)C1CCCCC1 (centres undefined),132.7
25,COc1ccc(-c2cn[nH]c2)cc1CNC1CCCC1,-15.21
26,Cc1ccc(N2CCC3(CCN(Cc4ccccn4)CC3)CC2)nn1,3.728

row,Structure (SMILES),Percent Effect [%]
1,C=Cc1ccc(C(=O)N2CCCC(Nc3ccc(OC)cc3)C2)cc1 (centres undefined),13.35
2,CC1(c2ccccc2)CCCN(Cc2cncn2C2CCCC2)C1 (centres undefined),-2.034
3,CCc1nc(C2CCCN(C(=O)C3=NN(C(C)C)C(=O)CC3)C2)no1 (centres undefined),7.741
4,CC(CNC(=O)c1c[nH]nn1)Oc1ccc(Cl)cc1 (centres undefined),99.95
5,Cc1nc(N2C[C@@H](CN3CCCCC3)[C@@H](CO)C2)c2sccc2n1,8.907
6,O=C(COCC1CCCCO1)N1CCN(Cc2ccccc2F)C(=O)C1 (centres undefined),-11.31
7,Cc1nc(N(C)C)ncc1C(=O)NCCCn1nccc1C1CC1,-2.183
8,FC(F)Oc1ccc(CNCc2cc(Br)c3c(c2)OCO3)cc1,-6.924
9,Cc1ccc(C(=O)Nc2nnc(C(C)C)s2)c(-n2cnnn2)c1C,110.4
10,O=C(O)c1cc2c(nc1-c1ccncc1)CCN(Cc1ccoc1)CC2,-1.034
11,CC(C)Oc1ccc(C(=O)N2CCCSCC2CN(C)C)cc1 (centres undefined),112.1
12,O=C(CC1CC1)N1C[C@@H]2CCN(c3cccnc3)C[C@@H]2C1.O=C(O)C(F)(F)F,87.47
13,Cc1cc(C)n(CC2CCCN2C(=O)c2ccc(NC3CC3)nc2)n1 (centres undefined),104.7
14,CCC(CC)(CN)NC(C)c1ccccc1 (centres undefined),4.415
15,Cc1cc(C(F)(F)F)nc(CCNC(C)Cn2nc(C)cc2C)n1 (centres undefined),119.2
16,Cc1cccc(C)c1NC(=O)c1cc(S(N)(=O)=O)c(C)o1,102.4
17,Cc1nn(C)c(C)c1C1CCCN1Cc1nc2ccccc2c(=O)[nH]1 (centres undefined),97.01
18,Cc1nnc(C(C)NCC2(c3c(F)cccc3F)CCCC2)o1 (centres undefined),5.955
19,Cc1nc(COC[C@@]23CCC[C@@H]2CN(Cc2nccs2)C3)cs1.O=C(O)C(F)(F)F,8.352
20,Cc1cccc(N2N=C(C(=O)NC(C)CCc3ccco3)CCC2=O)c1 (centres undefined),5.008
21,Cc1noc(CCCC(=O)N(CCC(=O)O)Cc2ccc(F)c(F)c2)n1,101.8
22,Cc1ccc(N2CCCN(C(=O)C(C(C)C)n3cncn3)CC2)nn1 (centres undefined),1.391
23,O=C(O)C(F)(F)F.O=C(c1cccnc1)N1CCCC2(COCCN(c3ccccc3)C2)C1 (centres undefined),104.3
24,CC(C)[C@@H]1CN(Cc2ccsc2)C[C@H]1NS(=O)(=O)N(C)C,12.46
25,Cn1ccnc1SCCNC(=O)c1c[nH]nc1C1CCCCC1,-10.23
26,Cn1cc(CN2CCn3cnc(COCC4CC4)c3C2)cn1.O=C(O)C(F)(F)F,8.69
